# Laboratory results from PubChem BioAssay (NCATS).
# Where “and” joins values, the source holds several entries; their conditions need not be identical. Equal entries are not always repeated. Results filed as inconclusive are left out. Where a call stands in place of a potency, no number is given. Calls of active or inactive are those of the source. Calls follow the shape of the dose curve; as a rule, active = well fitted cell-killing curve with a large enough effect; inconclusive = small, poorly fitted or top-dose-only effect; inactive = no such curve, though single readings can be large or run the other way.
# Assay: qHTS of pediatric cancer cell lines to identify multiple opportunities for drug repurposing: Primary screen for SK-N-SH cells (AID 1347098); also: nearly all actives have a fitted effect of over 65% in size
# Settings: SK-N-SH viability, CellTiter-Glo luminescence, 48 h; series mostly up to 57 µM
# Description: Drug repurposing or repositioning has been offered as a strategy for drug development in oncology programs. This approach has special potential for childhood cancers and other rare or orphan diseases, where the expected return on new drug development has been a disincentive to pharmaceuticals.
# In this project we exploit the poly-pharmacology of drugs to discover new indications via phenotypic screening of a panel of 19 well-characterized cell lines derived from solid tumors seen in children and adolescents. The goal is to identify approved drugs with previously unrecognized anticancer properties that has the potential to reveal new mechanisms and biological processes involved in carcinogenesis or drug resistance. We employed a titration-based paradigm (quantitative high-throughput screening or qHTS), where all compounds were tested at multiple concentrations for their effect on cell viability. Concentration-response curves (CRCs) were derived directly from the primary screen, and both potency and efficacy values were used to identify compounds with robust bioactivity profiles. We screened the NIH Chemical Genomics Center (NCGC) Pharmaceutical Collection (NPC) and Mechanism Interrogation Plate (MIPE) small molecule collections of approved and investigational compounds against these cell lines; and measured metabolically active cells after 48 hours of compound treatment as a proxy for cell viability.
# Assay Submitter: Nathalia J. Martinez, National Center for Advancing Translational Sciences, National Institutes of Health, Rockville, MD, USA; email: natalia.martinez@nih.gov
# [1] Shen, M et al. Quantitative high-throughput phenotypic screening of pediatric cancer cell lines identifies multiple opportunities for drug repurposing. Oncotarget 2017 Dec 19;9(4):4758-4772. PMID 29435139.
# The cells were obtained from University of North Carolina (UNC), Pediatric Preclinical Testing Program (PPT), and Coriell Institute (CI).
# qHTS cell viability assay:
# Cells were assayed in growth media at a density of 500-1,000 cells/well. Five microliters of cells were dispensed into 1,536-well, white, solid-bottom, TC-treated plates (Greiner Bio One) using a multidrop dispenser and incubated at 37 degrees C, 5% CO2, under a humidified atmosphere for 5 hours. Twenty-three nanoliters of compounds and controls (neutral control DMSO or positive control bortezomib at final concentration of 2.3 µM) were subsequently transferred by Kalypsys pintool. For primary screens, the MIPE collection was tested at 11-point dilutions (final concentrations range from 0.78 nM to 46 µM) and the NPC collection at 8-point dilutions (final concentrations range from 0.59 nM to 46 µM). Compounds tested in follow-up screens were assayed at 11-point dilutions. Cells were incubated for 48 hours, followed by addition of 3 µL of CellTiter-Glo (Promega). After a 15 min incubation at room temperature, samples were analyzed for luminescence intensity using a ViewLux High-throughput CCD imager equipped with clear filters.
# Potency is read from the fitted curve at half-maximal effect.
row,SMILES,Potency
1,Cn1cc(C2=C(c3cn(C4CCN(Cc5ccccn5)CC4)c4ccccc34)C(=O)NC2=O)c2ccccc21,inactive
2,c1ccc(C2CC2)c(OCC2=NCCN2)c1,inactive
3,CC[N+]1(C)CCCC(OC(=O)C(O)(c2ccccc2)c2ccccc2)C1 (stereo not given),inactive
4,C[C@]12CC[C@H]3[C@@H](CCC4=CC(=O)CC[C@@H]43)[C@@H]1CC[C@@H]2OC(=O)CCc1ccccc1,inactive
5,c1ccc2c(c1)OCC(C1=NCCN1)O2 (stereo not given),13.7 µM (active)
6,CCC(COC(=O)c1cc(OC)c(OC)c(OC)c1)(c1ccccc1)N(C)C (stereo not given),inactive
7,N[C@@H]1C[C@H]1c1ccccc1,inactive
8,C[C@]12CCC(=O)C(O)=C1CC[C@@H]1[C@@H]2CC[C@]2(C)C(=O)CC[C@@H]12,inactive
9,CC[C@@H](CO)NC(=O)[C@@H]1C=C2c3cccc4[nH]cc(c34)C[C@H]2N(C)C1,inactive
10,NP(N)(=O)NC(=O)c1ccc(F)cc1,inactive
11,CC(=O)[C@H]1CC[C@H]2[C@@H]3CC[C@H]4C[C@H](O)CC[C@]4(C)[C@H]3C(=O)C[C@]12C,inactive
12,C[C@H]1O[C@@H](O[C@H]2[C@@H](O)C[C@H](O[C@H]3[C@@H](O)C[C@H](O[C@H]4CC[C@@]5(C)[C@H](CC[C@@H]6[C@@H]5CC[C@]5(C)[C@@H](C7=CC(=O)OC7)CC[C@]65O)C4)O[C@@H]3C)O[C@@H]2C)C[C@H](O)[C@@H]1O,0.0864 µM (active)
13,C=CCN1CC[C@]23c4c5ccc(O)c4O[C@H]2C(=O)CC[C@@]3(O)[C@H]1C5,inactive
14,CNC(=O)c1ccc(N2C(=S)N(c3ccc(C#N)c(C(F)(F)F)c3)C(=O)C23CCC3)cc1F,19.2 µM (active)
15,Cc1sc2c(c1C)C(c1ccc(Cl)cc1)=N[C@@H](CC(=O)OC(C)(C)C)c1nnc(C)n1-2,2.41 µM (active)
16,O=P1(NCCCl)OCCCN1CCCl (stereo not given),inactive
17,C=C1C[C@@H]2[C@H](CC[C@]3(C)C(=O)CC[C@@H]23)[C@@]2(C)C=CC(=O)C=C12,inactive
18,CC[C@@H](CO)NC(=O)[C@@H]1C=C2c3cccc4c3c(cn4C)C[C@H]2N(C)C1,inactive
19,OCCOc1ccccc1,inactive
20,COc1ccccc1N1CCNCC1,inactive

row,SMILES,Potency
1,FC(F)(F)c1cccc(C2=CCN(CCc3ccc4ccccc4c3)CC2)c1,inactive
2,CC(C)NCC(O)c1ccccc1Cl (stereo not given),inactive
3,Oc1ccc(Cl)cc1Cc1ccccc1,35.8 µM (active) and 17.2 µM (active)
4,O=C(O)c1ccc2[nH]cc(CCCCN3CC=C(c4ccccc4)CC3)c2c1,inactive
5,CN(C)CCc1ccc(O)cc1,inactive
6,COc1ccc(C(=O)c2c(C)n(CCN3CCOCC3)c3ccccc23)cc1,inactive
7,O=C1CC[C@@]2(O)[C@H]3Cc4ccc(O)c5c4[C@@]2(CCN3CC2CC2)[C@H]1O5,inactive
8,CCN(CC)CCOC(=O)C(O)(c1ccccc1)c1ccccc1,inactive
9,N#CC(C#N)=Cc1ccc(O)c(O)c1,inactive
10,O=C(O)C(=O)c1cn(Cc2ccccc2)c2ccc(-c3ccc(OC(F)(F)F)cc3)cc12,inactive
11,C=C1CC[C@@]2(O)[C@H]3Cc4ccc(O)c5c4[C@@]2(CCN3CC2CC2)[C@H]1O5,inactive
12,Cc1cccc(C)c1NC(=O)CN1CCCC1=O,inactive
13,NCCc1cc(O)c(O)cc1O,inactive
14,CC(=O)Nc1cc([As](=O)(O)O)ccc1O,inactive
15,C#CCOC(C(=O)OCCN(C)C)(c1ccccc1)c1ccccc1,inactive
16,CC[N+](CC)(CC)CC,inactive
17,Fc1ccc(C(OCCN2CCN(CCCc3ccccc3)CC2)c2ccc(F)cc2)cc1,9.7 µM (active)
18,Cn1c(CCCC(=O)O)nc2cc(N(CCCl)CCCl)ccc21,inactive
19,CC1=C2C[C@@H]3[C@@H](CC=C4C[C@@H](O)CC[C@@]43C)[C@@H]2CC[C@]12O[C@H]1C[C@H](C)CN[C@H]1[C@H]2C,6.07 µM (active)
20,COc1ccc2c(c1OC)CN1CCc3cc4c(cc3C1C2)OCO4 (stereo not given),inactive
